The record followed here is a collection of fitness landscapes (doi:10.1016/j.celrep.2020.107928).

In all, about 81,000 sequences were measured (“one-hybrid fitness for binding NBS DNA”: median about -0.1, highest 2% from about 0.36 on). The entries come from a sample that favours the highest values as a whole. Some results are limits rather than exact numbers.

Sequences and labels used below:
B1: Caulobacter ParB omega fusion; a variant is named by its letters at X, in order, B8GW30 (parent)
chain: MESVVVGEPGMSEGRRGLGRGLSALLGEVDAAPAQAPGEQLGGSREAPIEILQRNPDQPRRTFREEDLEDLSNSIREKGVLQPILVRPSPDTAGEYQIVAGERAWRAAQRAGLKTVPIMVRELDDLAVLEIGIIENVQRADLNVLEEALSYKVLMEKFERTQENIAQTIGKSXSHVANXMRLLXLPDEVQSYLVSGELTAXHARAIAAAADPVALAKQIIEGGLSVRETEALARKAPNLSAGKSKGGRPPRVKDTDTQALESDLSSVLGLDVSIDHRGSTGTLTITYATLEQLDDLCNRLTRGI

In this test the parent is B1. As to the kind of experiment: one-hybrid fitness for binding NBS DNA (the Noc-binding site; scaled: cognate 1, non-cognate 0); higher = stronger binding. Particulars: with NBS DNA site. In short, it runs like this:
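Caulobacter ParB libraries with four specificity codons randomised were screened by bacterial one-hybrid selection in the E. coli USO strain, using a HIS3 reporter whose site lies 19 bp from the promoter. Selection ran for 48 hours at 37°C on M9 lacking histidine, with 0.1 mM IPTG and 5 mM 3-AT. Plasmids were Illumina-sequenced before and after selection, three replicate libraries were pooled, and variants with under 10 reads were dropped. Fitness is the log change in each variant's read ratio to wild type, rescaled against the cognate and non-cognate sites.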
AHGY: the “one-hybrid fitness for binding NBS DNA” value was ≤ 0.2. In the case of VSQE it was ≤ 0.2; in that of EAKN, ≤ 0.2; in that of LLTW, ≤ 0.2. As for AKGR, the figure is ≤ 0.2.

Regarding QLFF, the “one-hybrid fitness for binding NBS DNA” value was ≤ 0.2. In the case of YHKT it was ≤ 0.2. In the case of GRAV it was ≤ 0.2; in that of LTWN, ≤ 0.2; in that of RRAD, ≤ 0.2. In the case of RRFH it was 0.389; in that of RRFN, 0.23; in that of RRAH, 0.406. Turning to RPFS, the “one-hybrid fitness for binding NBS DNA” value was ≤ 0.2. As for RSFS, the figure is 0.252; as for RRFD, ≤ 0.2; as for RRFM, 0.266. As for RRAN, the figure is 0.282; as for RCFS, 0.411; as for RRFP, ≤ 0.2. As for RRFS, the figure is 0.666; as for LARA, ≤ 0.2; as for ELER, ≤ 0.2. Take PWIR: the “one-hybrid fitness for binding NBS DNA” value is ≤ 0.2. As for MRID, the figure is ≤ 0.2; as for CPAI, ≤ 0.2; as for RRAP, ≤ 0.2. In the case of RRAS it was 0.655; in that of RRAK, 0.254. Regarding RIHH, the “one-hybrid fitness for binding NBS DNA” value is ≤ 0.2. In the case of RIQH it was ≤ 0.2; in that of RILR, 0.27; in that of RIHP, ≤ 0.2. As for RIQR, the figure is 0.38; as for RIPR, ≤ 0.2; as for RIHR, 0.477.

Consider RISD, for which the “one-hybrid fitness for binding NBS DNA” value is ≤ 0.2.

On to RIQD, for which the “one-hybrid fitness for binding NBS DNA” value is ≤ 0.2.

On to RISR, for which the “one-hybrid fitness for binding NBS DNA” value stood at 0.386. As for RISN, the figure is ≤ 0.2. As for RIYR, the figure is 0.377; as for PALM, ≤ 0.2.

As to HPME, the “one-hybrid fitness for binding NBS DNA” value was ≤ 0.2. PIEV: the “one-hybrid fitness for binding NBS DNA” value is ≤ 0.2. In the case of KSHW it was ≤ 0.2; in that of VSAN, ≤ 0.2. Regarding EYDR, the “one-hybrid fitness for binding NBS DNA” value is ≤ 0.2.

As for AMER, the “one-hybrid fitness for binding NBS DNA” value was ≤ 0.2. As for ITVP, the “one-hybrid fitness for binding NBS DNA” value was ≤ 0.2. Turning to GPTF, the “one-hybrid fitness for binding NBS DNA” value is ≤ 0.2.

In the case of TCYM, the “one-hybrid fitness for binding NBS DNA” value is ≤ 0.2. For RGSS, the “one-hybrid fitness for binding NBS DNA” value is ≤ 0.2.

Regarding WTNW, the “one-hybrid fitness for binding NBS DNA” value was ≤ 0.2. Take HPYT: the “one-hybrid fitness for binding NBS DNA” value was ≤ 0.2.

For GAIA, the “one-hybrid fitness for binding NBS DNA” value is ≤ 0.2. As for RIIR, the figure is ≤ 0.2; as for RIRR, 0.638.

For the variant RIGR, the “one-hybrid fitness for binding NBS DNA” value was 0.441.

Turning to RIWM, the “one-hybrid fitness for binding NBS DNA” value was ≤ 0.2. For RIWN, the “one-hybrid fitness for binding NBS DNA” value was ≤ 0.2.

For RIRH, the “one-hybrid fitness for binding NBS DNA” value worked out at 0.333. On to RIWR, for which the “one-hybrid fitness for binding NBS DNA” value came to 0.367. In the case of RIGD it was ≤ 0.2; in that of RIGH, ≤ 0.2. In the case of ISCL it was ≤ 0.2. As to YPMG, the “one-hybrid fitness for binding NBS DNA” value was ≤ 0.2. Take GWYC: the “one-hybrid fitness for binding NBS DNA” value is ≤ 0.2. Consider RPAE, for which the “one-hybrid fitness for binding NBS DNA” value was ≤ 0.2. As for HFNL, the figure is ≤ 0.2; as for RVAR, 0.396; as for RVYR, 0.359. In the case of RVQH it was ≤ 0.2; in that of RVQR, 0.415. As to RVAH, the “one-hybrid fitness for binding NBS DNA” value is ≤ 0.2. Consider RVRR, for which the “one-hybrid fitness for binding NBS DNA” value turned out to be 0.626. In the case of RVWR it was 0.248; in that of RVFR, 0.34; in that of RVQS, 0.357. As for TANR, the figure is ≤ 0.2; as for ERVW, ≤ 0.2. As for TLWC, the figure is ≤ 0.2. With KAYA, the “one-hybrid fitness for binding NBS DNA” value is ≤ 0.2. As for QKKQ, the figure is 0.384; as for QKKN, 0.42.

Take QKHQ: the “one-hybrid fitness for binding NBS DNA” value is ≤ 0.2. For QKKP, the “one-hybrid fitness for binding NBS DNA” value was 0.26. In the case of QKKG, the “one-hybrid fitness for binding NBS DNA” value was 0.332. In the case of QKVQ it was 0.268; in that of QKVH, ≤ 0.2; in that of QKKD, 0.211. In the case of QKKS it was 0.662; in that of QKKH, 0.619; in that of QKKE, 0.283.

As for QKKI, the “one-hybrid fitness for binding NBS DNA” value worked out at 0.337. In the case of FAHG it was ≤ 0.2. In the case of SLHE it was ≤ 0.2; in that of RHIK, ≤ 0.2. For the variant GTLP, the “one-hybrid fitness for binding NBS DNA” value is ≤ 0.2. As for PPRN, the figure is ≤ 0.2; as for SIAA, ≤ 0.2. As for YQPS, the figure is ≤ 0.2; as for KTAW, ≤ 0.2; as for CMYT, ≤ 0.2.

Turning to DGST, the “one-hybrid fitness for binding NBS DNA” value was ≤ 0.2. As to AMAP, the “one-hybrid fitness for binding NBS DNA” value is ≤ 0.2. In the case of QKNS it was 0.539; in that of QKQS, 0.458; in that of QKYN, ≤ 0.2. In the case of QKQP it was ≤ 0.2. In the case of QKRN it was 0.37.

For the variant QKRG, the “one-hybrid fitness for binding NBS DNA” value was determined as 0.335. Regarding QKDS, the “one-hybrid fitness for binding NBS DNA” value amounted to 0.332.

For QKYS, the “one-hybrid fitness for binding NBS DNA” value came out at 0.43. In the case of QKIS it was 0.278. As for QKNP, the figure is ≤ 0.2; as for QKQD, ≤ 0.2.

For the variant QKPS, the “one-hybrid fitness for binding NBS DNA” value was ≤ 0.2. For DCTY, the “one-hybrid fitness for binding NBS DNA” value is ≤ 0.2.

With IHHC, the “one-hybrid fitness for binding NBS DNA” value is ≤ 0.2.

Consider WGKE, for which the “one-hybrid fitness for binding NBS DNA” value was ≤ 0.2. Consider WAWT, for which the “one-hybrid fitness for binding NBS DNA” value was ≤ 0.2.

As for MWRS, the “one-hybrid fitness for binding NBS DNA” value is ≤ 0.2. In the case of MATS it was ≤ 0.2; in that of CSVV, ≤ 0.2; in that of GFNG, ≤ 0.2.

As for QKHS, the “one-hybrid fitness for binding NBS DNA” value was 0.494. In the case of QKAN it was ≤ 0.2. As for GKLH, the figure is 0.366; as for QKHH, 0.205. In the case of QKCH it was ≤ 0.2. For the variant QKHD, the “one-hybrid fitness for binding NBS DNA” value was ≤ 0.2. On to QKAP, for which the “one-hybrid fitness for binding NBS DNA” value is ≤ 0.2. As for QKCS, the figure is 0.419; as for GKLD, ≤ 0.2; as for GKLS, ≤ 0.2. In the case of QKAS it was 0.498; in that of QKCN, ≤ 0.2; in that of SLNQ, ≤ 0.2. As for VERV, the figure is ≤ 0.2; as for NEQT, ≤ 0.2. For RMDV, the “one-hybrid fitness for binding NBS DNA” value was ≤ 0.2. As for RYAC, the figure is ≤ 0.2. As for YPLD, the figure is ≤ 0.2. As for IQMR, the “one-hybrid fitness for binding NBS DNA” value is ≤ 0.2. With QKLD, the “one-hybrid fitness for binding NBS DNA” value is ≤ 0.2. In the case of QKLH it was 0.246; in that of QKSS, 0.449. In the case of QKSP it was ≤ 0.2. In the case of GWLI it was 0.404. QKRF: the “one-hybrid fitness for binding NBS DNA” value came to 0.258. In the case of GWLS it was ≤ 0.2; in that of QKLS, 0.392. In the case of QKSH it was 0.241.
